Where “and” joins values, the source holds several entries; their conditions need not be identical. Equal values may be shown once. Out of some 5,500 compounds screened, about 2,000 (36%) were called active. Inconclusive results (about 18%) are left out. No stated cut-off is given here; in the data, active means normalized growth mostly below about 0.91 (no sharp cut-off); inconclusive means no clear call, values can overlap the other calls; inactive means mostly above about 0.92. Some of the results follow.
Assay: chemical genetic growth profiling, strain panel (AID 1159580);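 further: tested at 20 µM; growth read once vehicle control cultures reached saturation at 30 °C; 1 = growth at the plate median or of vehicle wells; lower values mean less growth of the strain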
Details: S. cerevisiae deletion strains, growth OD

Measured: normalized growth

CC1(C)C2CC(=O)[C@]3(C)C(CC[C@@]4(C)[C@H](c5ccoc5)OC(=O)C5OC543)[C@@]2(C)[C@@H](O)C[C@H]1O (stereo not given in full)
inactive: locus YAL021C, strain ccr4, active compounds read low 0.987 | locus YAL026C, strain drs2, active compounds read low 1.01 | locus YAL030W, strain snc1, active compounds read low 1 | locus YBL061C, strain skt5, active compounds read low 1.01 | locus YBR009C, strain hhf1, active compounds read low 1.02 | locus YBR021W, strain FUR4, active compounds read low 1 | locus YBR023C, strain chs3, active compounds read low 1.01 | locus YBR171W, strain sec66, active compounds read low 1.03 | locus YBR229C, strain ROT2, active compounds read low 1.01 | locus YBR231C, strain swc5, active compounds read low 1.01 | locus YBR279W, strain paf1, active compounds read low 1 | locus YCL011C, strain gbp2, active compounds read low 1.01 | locus YCL016C, strain dcc1, active compounds read low 1.01 | locus YCL029C, strain bik1, active compounds read low 1.02 | locus YCL069W, strain vba3, active compounds read low 1.02 | locus YCR088W, strain abp1, active compounds read low 1.01 | locus YDL005C, strain med2, active compounds read low 1 | locus YDL035C, strain GPR1, active compounds read low 1.08 | locus YDL040C, strain nat1, active compounds read low 1 | locus YDL074C, strain BRE1, active compounds read low 1.09 | locus YDL101C, strain DUN1, active compounds read low 1.02 | locus YDL134C, strain PPH21, active compounds read low 1.04 | locus YDL185W, strain tfp1, active compounds read low 0.996 | locus YDL192W, strain arf1, active compounds read low 1.01 | locus YDR001C, strain nth1, active compounds read low 1 | locus YDR069C, strain doa4, active compounds read low 0.995 | locus YDR101C, strain arx1, active compounds read low 0.98 | locus YDR137W, strain rgp1, active compounds read low 1.02 | locus YDR159W, strain sac3, active compounds read low 1.03 | locus YDR162C, strain NBP2, active compounds read low 1.05 | locus YDR195W, strain ref2 0.968 | locus YDR297W, strain sur2, active compounds read low 1.01 | locus YDR318W, strain mcm21, active compounds read low 1 | locus YDR334W, strain swr1, active compounds read low 1 | locus YDR335W, strain msn5, active compounds read low 1.01 | locus YDR388W, active compounds read low 0.976 | locus YDR392W, strain spt3, active compounds read low 1.01 | locus YDR502C, strain sam2, active compounds read low 1.01 | locus YEL003W, strain gim4, active compounds read low 1.01 | locus YEL037C, strain rad23, active compounds read low 1 | locus YEL061C, strain CIN8 (second series), active compounds read low 0.994 | locus YER015W, strain faa2, active compounds read low 0.997 | locus YER016W, strain bim1, active compounds read low 1.01 | locus YER110C, active compounds read low 0.988 | locus YER111C, strain swi4, active compounds read low 1.01 | locus YER155C, strain BEM2 (second series), active compounds read low 1.02 | locus YER155C, strain BEM2, active compounds read low 1 | locus YER167W, strain BCK2, active compounds read low 1.01 | locus YFR010W, strain ubp6, active compounds read low 0.994 | locus YGL078C, strain dbp3, active compounds read low 0.987 | locus YGL086W, strain mad1, active compounds read low 1 | locus YGL167C, strain pmr1, active compounds read low 1 | locus YGL173C, strain kem1, active compounds read low 1.01 | locus YGL227W, strain vid30, active compounds read low 1.03 | locus YGL240W, strain doc1, active compounds read low 1.01 | locus YGL248W, strain PDE1, active compounds read low 1.06 | locus YGL253W, strain hxk2, active compounds read low 1 | locus YGR078C, strain PAC10, active compounds read low 1.05 | locus YGR135W, strain pre9, active compounds read low 1 | locus YGR252W, strain gcn5, active compounds read low 0.913 | locus YHR013C, strain ard1, active compounds read low 1.02 | locus YHR027C, strain rpn1, active compounds read low 0.985 | locus YHR030C, strain SLT2, active compounds read low 1.02 and 1.04 | locus YHR079C, strain IRE1 (second series), active compounds read low 0.985 | locus YHR079C, strain IRE1, active compounds read low 1.03 | locus YHR094C, strain hxt1, active compounds read low 0.982 | locus YHR129C, strain ARP1, active compounds read low 1.03 | locus YHR142W, strain chs7, active compounds read low 0.989 | locus YHR200W, strain rpn10, active compounds read low 0.996 | locus YIL066C, strain RNR3, active compounds read low 1.02 | locus YIL073C, strain SPO22, active compounds read low 1.12 | locus YIL125W, strain kgd1, active compounds read low 0.992 | locus YIR030C, strain dcg1, active compounds read low 0.985 | locus YJL092W, strain hpr5, active compounds read low 1 | locus YJL095W, strain BCK1 (second series), active compounds read low 1.02 | locus YJL095W, strain BCK1, active compounds read low 1.07 and 1.01 | locus YJL115W, strain asf1, active compounds read low 0.999 | locus YJL129C, strain trk1, active compounds read low 1.02 | locus YJL134W, strain LCB3, active compounds read low 1.01 | locus YJL154C, strain vps35, active compounds read low 0.999 | locus YJL164C, strain tpk1, active compounds read low 1.01 | locus YJL166W, strain qcr8, active compounds read low 1.01 | locus YJL168C, strain set2, active compounds read low 1 | locus YJL187C, strain SWE1 (second series), active compounds read low 1.03 | locus YJL187C, strain SWE1, active compounds read low 1.01 | locus YJR066W, strain TOR1, active compounds read low 0.964 | locus YKL009W, strain mrt4, active compounds read low 0.998 | locus YKL068W, active compounds read low 0.984 | locus YKL085W, strain MDH1 (second series), active compounds read low 0.989 | locus YKL085W, strain MDH1, active compounds read low 0.989 | locus YKL160W, strain elf1, active compounds read low 1.02 | locus YKL190W, strain CNB1, active compounds read low 1.01 | locus YKR001C, strain vps1, active compounds read low 0.997 | locus YKR026C, strain gcn3, active compounds read low 1.01 | locus YKR091W, strain srl3, active compounds read low 1.01 | locus YLL001W, strain dnm1, active compounds read low 0.999 | locus YLL026W, active compounds read low 1 | locus YLL041C, strain sdh2, active compounds read low 0.997 | locus YLR027C, strain aat2, active compounds read low 1.01 | locus YLR039C, strain RIC1, active compounds read low 1.17 | locus YLR058C, strain SHM2, active compounds read low 1.03 | locus YLR102C, strain apc9, active compounds read low 0.989 | locus YLR113W, strain HOG1, active compounds read low 0.988 | locus YLR221C, strain rsa3, active compounds read low 1.01 | locus YLR258W, strain gsy2, active compounds read low 1.01 | locus YLR262C, strain YPT6 (second series), active compounds read low 1.01 | locus YLR268W, strain sec22, active compounds read low 1.02 | locus YLR320W, strain mms22, active compounds read low 1 | locus YLR342W, strain FKS1 (second series), active compounds read low 1.04 | locus YLR342W, strain FKS1, active compounds read low 1.02 | locus YLR357W, strain rsc2, active compounds read low 1.01 | locus YLR370C, strain arc18, active compounds read low 0.996 | locus YLR371W, strain rom2, active compounds read low 0.992 | locus YLR384C, strain iki3, active compounds read low 0.99 | locus YLR418C, strain cdc73, active compounds read low 0.974 | locus YML016C, strain PPZ1, active compounds read low 1.01 | locus YML032C, strain rad52, active compounds read low 0.986 | locus YML120C, strain ndi1, active compounds read low 1.01 | locus YML124C, strain tub3, active compounds read low 0.992 | locus YMR058W, strain fet3, active compounds read low 1 | locus YMR078C, strain ctf18, active compounds read low 0.988 | locus YMR125W, strain sto1, active compounds read low 1.01 | locus YMR129W, active compounds read low 1 | locus YMR205C, strain PFK2, active compounds read low 1.03 | locus YMR223W, strain ubp8, active compounds read low 0.985 | locus YMR231W, strain pep5, active compounds read low 1.01 | locus YMR263W, strain SAP30, active compounds read low 1.01 | locus YMR307W, strain GAS1, active compounds read low 1.15 | locus YNL067W, strain RPL9B, active compounds read low 1.02 | locus YNL071W, strain lat1, active compounds read low 1 | locus YNL153C, strain GIM3, active compounds read low 1.06 | locus YNL183C, strain NPR1, active compounds read low 0.967 | locus YNL209W, strain ssb2, active compounds read low 0.997 | locus YNL233W, strain BNI4, active compounds read low 1.06 | locus YNL248C, strain rpa49, active compounds read low 1 | locus YNL250W, strain rad50, active compounds read low 1.03 | locus YNL271C, strain bni1, active compounds read low 0.968 | locus YNL298W, strain CLA4, active compounds read low 0.991 | locus YNL307C, strain MCK1, active compounds read low 0.987 | locus YNL322C, strain KRE1 (second series), active compounds read low 1.03 | locus YNR049C, strain mso1, active compounds read low 0.997 | locus YNR052C, strain pop2, active compounds read low 0.975 | locus YOL012C, strain htz1 1.54 | locus YOL147C, strain pex11, active compounds read low 0.982 | locus YOR001W, strain rrp6, active compounds read low 1.01 | locus YOR061W, strain CKA2, active compounds read low 1.01 | locus YOR069W, strain VPS5, active compounds read low 1.01 | locus YOR070C, strain gyp1, active compounds read low 1 | locus YOR080W, strain dia2, active compounds read low 0.999 | locus YOR083W, strain WHI5, active compounds read low 1.02 | locus YOR106W, strain vam3, active compounds read low 1.01 | locus YOR136W, strain idh2, active compounds read low 0.986 | locus YOR144C, strain elg1, active compounds read low 0.979 | locus YOR184W, strain ser1, active compounds read low 1.01 | locus YOR231W, strain MKK1, active compounds read low 1.03 | locus YOR265W, strain rbl2, active compounds read low 0.983 | locus YOR270C, strain vph1, active compounds read low 0.904 | locus YOR290C, strain snf2, active compounds read low 1.02 | locus YOR316C, strain cot1, active compounds read low 0.979 | locus YPL051W, strain arl3, active compounds read low 0.994 | locus YPL078C, strain atp4, active compounds read low 1.03 | locus YPL106C, strain sse1, active compounds read low 1.02 | locus YPL240C, strain hsp82, active compounds read low 1 | locus YPL241C, strain CIN2, active compounds read low 1.02 | locus YPL256C, strain CLN2, active compounds read low 1.03 | locus YPR119W, strain clb2, active compounds read low 0.978 | locus YPR141C, strain kar3, active compounds read low 0.99 | locus YPR163C, strain tif3, active compounds read low 0.997 | locus YPR167C, strain met16, active compounds read low 1 | strain wtn01, active compounds read low 1

Reference: PubChem BioAssay AID1159580 (chemical genetic matrix, 2015)
